This note sets out measurements from PubChem BioAssay (NCI).

Experiment [1] in a line: NCI Yeast Anticancer Drug Screen. Data for the rad50 strain (AID 155).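 Note: 0% = growth of vehicle-only cultures of the same strain.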 The settings on record: S. cerevisiae rad50 strain growth inhibition; at 50.0 µM; stronger effect = higher value. The procedure, abridged: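 Yeast carrying a defined DNA repair defect were exposed to test compounds, and growth was compared with vehicle-treated controls to give percent inhibition.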
Experiment [2] in a line: NCI Yeast Anticancer Drug Screen. Data for the mec2-1 strain (AID 157). The note with it: S. cerevisiae mec2-1 strain, at 50.0 µM, stronger effect = higher value. The procedure, abridged:
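Readout is yeast growth inhibition, normalised to vehicle-treated controls, in the mec2-1 strain exposed to compound.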

The nature of experiment [3]: NCI Yeast Anticancer Drug Screen. Data for the sgs1 mgt1 strain (AID 161).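 Note: 0% = growth of cultures given vehicle only.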 The settings on record: S. cerevisiae sgs1 mgt1 strain, at 50.0 µM, stronger effect = higher value. The gist of the method: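 Compounds are added to genetically altered yeast, and growth is compared with cultures given vehicle alone to give percent inhibition.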
Experiment [4] is described as follows: NCI Yeast Anticancer Drug Screen. Data for the cln2 rad14 strain (AID 165).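 Note: 0% = growth equal to vehicle treated cultures.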 The settings on record: S. cerevisiae cln2 rad14 strain, at 50.0 µM, stronger effect = higher value. The gist of the method:
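Relative to vehicle controls, growth inhibition of compound-treated cln2 rad14 yeast was recorded.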

Experiment [5] is described as follows: NCI Yeast Anticancer Drug Screen. Data for the bub3 strain (AID 167). The settings on record: S. cerevisiae bub3 mutant strain, at 50.0 µM, stronger effect = higher value. The procedure, abridged:
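Compounds were applied to a genetically altered yeast strain carrying a cell-cycle control defect. Growth inhibition was scored against vehicle-treated controls.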

The nature of experiment [6]: NCI Yeast Anticancer Drug Screen. Data for the mlh1 rad18 strain (AID 175). The settings on record: S. cerevisiae mlh1 rad18 strain growth inhibition; at 50.0 µM; stronger effect = higher value. The procedure, abridged: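 Test agents were incubated with a yeast strain of defined genotype (DNA damage repair defect). Inhibition of growth was derived by comparison with vehicle-exposed cultures.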

Values joined by “and” are separate entries in the source; they are usually repeats but may differ in a detail not shown here. Equal values may be shown once. This is part of a sample that, as a whole, favours compounds with a hit. Of some 79,000 tested, about 15% had one in any assay. Unmarked numbers belong to inactive results. Active and inactive are the calls of the source. Cut-off read from the data, not from the text of the source: active = growth inhibition above about 70%; inactive = the rest.

In the case of `CCC(Br)C(N)=O` (stereo not given), the growth inhibition is -9.25% in experiment [1]; 3.2% in experiment [2]; -6.9% in experiment [3]; -59.5% in experiment [4]; -4.25% in experiment [5]; -1% in experiment [6].
Turning to `CSC(SC)=C1C(=O)NC(=O)NC1=O`, the growth inhibition in experiment [1] is -11.8%; in experiment [2] it was 1.65%; in experiment [3] it was 1.7%; in experiment [4], 10.2%; in experiment [5], -10.1%; in experiment [6] it was -16.4%.
Regarding `ClCc1cccc2ccccc12`, the growth inhibition in experiment [1] was -28.7%; in experiment [2], -4.7%; in experiment [3], -26.1%; in experiment [4], -6.05%; in experiment [5] it was -7.6%; in experiment [6], -39%.
Consider `Oc1cc(Br)c(O)c(Br)c1`, for which the growth inhibition is 10.3% in experiment [1]; 42.8% in experiment [2]; 29.9% in experiment [3]; -11% in experiment [4]; 36.4% in experiment [5]; 41.8% in experiment [6].
For `O=[As](O)(O)c1cc(F)ccc1F`, the growth inhibition in experiment [1] was -5.75%; in experiment [2] it was -4.3%; in experiment [3] it was -11.4%; in experiment [4] it was -15.3%; in experiment [5], -8%; in experiment [6], -8.3%.
In the case of `CN(C)C(=O)C(Cl)Cl`, the growth inhibition in experiment [1] is -0.75%; in experiment [2] it was 7.3%; in experiment [3] it was -4%; in experiment [4], -7.25%; in experiment [5], 12.8%; in experiment [6], 2.25%.
Turning to `CC1COC(Nc2cccc3c2CCCC3)=N1` (stereo not given), the growth inhibition in experiment [1] is -10.1%; in experiment [2], -13.7%; in experiment [3], -10.6%; in experiment [4] it was -34%; in experiment [5], -8.1%; in experiment [6], 3%.
In the case of `O=c1oc2ccccc2c(O)c1C(c1ccc(O)cc1)c1c(O)c2ccccc2oc1=O`, the growth inhibition was -1.35% in experiment [1]; 3.1% in experiment [2]; -6.4% in experiment [3]; -2.95% in experiment [4]; -3% in experiment [5]; -33.9% in experiment [6].
For the molecule `OP(=S)(OCc1ccccc1)OCc1ccccc1`, the growth inhibition in experiment [1] is 18.9%; in experiment [2], 19.6%; in experiment [3], 5.95%; in experiment [4], -13.8%; in experiment [5] it was 17.9%; in experiment [6], 4.55%.
For `SCc1c(Cl)c(Cl)c(Cl)c(Cl)c1Cl.[Hg]`, the growth inhibition in experiment [1] is -7.65%; in experiment [2], -24.9%; in experiment [3], -15.5%; in experiment [4], -64.8%; in experiment [5], 3.45%; in experiment [6] it was -28.1%.
On to `Oc1ccc(Nc2c3ccc(Cl)cc3nc3ccc(-c4ccccc4)cc23)cc1CN(CCCl)CCCl`, for which the growth inhibition in experiment [1] was 98.4% (active); in experiment [2], 98.7% (active); in experiment [3], 98.8% (active); in experiment [4], 98.3% (active); in experiment [5], 93.5% (active); in experiment [6], 97.5% (active).
On to `CN1CCC23c4c5cc(-c6cc7c8c(c6O)OC6C(O)C=CC9C(C7)N(C)CCC896)c(O)c4OC2C(O)C=CC3C1C5` (stereo not given), for which the growth inhibition in experiment [1] was -5.2% and 0.8%; in experiment [2] it was -10.7% and -11.2%; in experiment [3], 1.9% and 2.85%; in experiment [4], -13.2% and 4.85%; in experiment [5], -4.45% and 7.4%; in experiment [6] it was -4.8% and 1.75%.
In the case of `O=C(O)CNC(=O)c1ccc([As](=O)(O)O)cc1`, the growth inhibition in experiment [1] was 21.1%; in experiment [2], 19.1%; in experiment [3], -26.4%; in experiment [4], 10.2%; in experiment [5] it was 22.1%; in experiment [6] it was 15.3%.
As to `Nc1ccc(S(=O)(=O)c2ccc(NCN3C(=O)NC(=O)C(=O)C3=O)cc2)cc1`, the growth inhibition is 24.9% in experiment [1]; 8.15% in experiment [2]; -11.4% in experiment [3]; 27.6% in experiment [4]; 13.6% in experiment [5]; 7.8% in experiment [6].
Consider `C[CH2][Sn]1([CH2]C)[O]OC(c2ccccc2)[O]1` (stereo not given), for which the growth inhibition in experiment [1] is 6.25%; in experiment [2] it was 2.75%; in experiment [3], 18.7%; in experiment [4] it was -3.65%; in experiment [5], 14.1%; in experiment [6], 20.3%.
With `O=C1C2CCC(C2)[CH]1[Hg][Cl]` (stereo not given), the growth inhibition in experiment [1] was 99.4% (active); in experiment [2], 99.7% (active); in experiment [3], 99.5% (active); in experiment [4], 99% (active); in experiment [5], 99.3% (active); in experiment [6], 99.5% (active).
As for `COC(=O)Nc1nc2ccccc2[nH]1`, the growth inhibition is -18.6% in experiment [1]; -4.4% in experiment [2]; -13% in experiment [3]; 4.2% in experiment [4]; 2.45% in experiment [5]; 7.15% in experiment [6].
In the case of `O=C([O-])C(F)(F)C(F)(F)F.[C-]#[O+].[C-]#[O+].[C-]#[O+].[C-]#[O+].[C-]#[O+].[Mn]`, the growth inhibition in experiment [1] was -8%; in experiment [2], -29%; in experiment [3], 3.65%; in experiment [4], 0%; in experiment [5], 0.25%; in experiment [6], -7.25%.
Take `NC(=O)c1ccc([As](O)O)cc1N`: the growth inhibition in experiment [1] is -0.05%; in experiment [2], -4.9%; in experiment [3] it was -12.5%; in experiment [4] it was -4.75%; in experiment [5], -11.5%; in experiment [6] it was -9.1%.
For the molecule `C1CN([PH+](N2CC2)N2CC2)CCO1.[C-]#[O+].[C-]#[O+].[C-]#[O+].[C-]#[O+].[C-]#[O+].[Mo]`, the growth inhibition in experiment [1] was -17.9%; in experiment [2], -1.7%; in experiment [3], -7.3%; in experiment [4], -31.4%; in experiment [5], 3.9%; in experiment [6] it was 3.95%.
Turning to `[Cl][Pt][Cl].[NH-]NC(=O)c1ccncc1`, the growth inhibition is 8.65% in experiment [1]; 5.8% in experiment [2]; -3.55% in experiment [3]; -17.1% in experiment [4]; 2.35% in experiment [5]; -2% in experiment [6].
Consider `C[N+]1([O-])[C@H]2CC(OC(=O)[C@H](CO)c3ccccc3)C[C@H]1[C@H]1O[C@H]12` (stereo not given in full), for which the growth inhibition in experiment [1] is -9.75%; in experiment [2] it was -3.35%; in experiment [3], -14.9%; in experiment [4], -26.5%; in experiment [5] it was -34.2%; in experiment [6], -10.1%.
As for `O=[As](O)(O)Cc1cccc(F)c1`, the growth inhibition in experiment [1] was -3.8%; in experiment [2], -7.8%; in experiment [3] it was -6.65%; in experiment [4] it was -46.5%; in experiment [5], 2.1%; in experiment [6] it was -8.35%.
For `CN(C)C(=O)C1(c2ccccc2)CCNCC1`, the growth inhibition in experiment [1] is 19.4%; in experiment [2] it was -1.7%; in experiment [3] it was 3.25%; in experiment [4], 1%; in experiment [5], 1.2%; in experiment [6], -4.2%.
As for `O=C(Nc1ccccc1Cl)OCC(Cl)(Cl)Cl`, the growth inhibition in experiment [1] was -15.3%; in experiment [2], 2%; in experiment [3], 16.1%; in experiment [4], -19.9%; in experiment [5] it was 19.8%; in experiment [6], -11.2%.
Turning to `[Fe+5].[O-][Cl+3]([O-])([O-])O.[O-]c1ccccc1C=NCCN1CC1.[O-]c1ccccc1C=NCCN1CC1`, the growth inhibition in experiment [1] is 1.8%; in experiment [2], 16%; in experiment [3], 30.1%; in experiment [4], 0.3%; in experiment [5], 37%; in experiment [6], 22.2%.
With `NC(Cc1ccccc1)c1ccccc1` (stereo not given), the growth inhibition in experiment [1] is 3.15% and -1.6%; in experiment [2], -7.3% and -0.95%; in experiment [3], 0.3% and -16.8%; in experiment [4] it was -36% and -23.1%; in experiment [5], 5.35% and 1.75%; in experiment [6], 14.8% and -0.1%.
Regarding `CC(=O)[O-].[Ni].c1ccc(/C(=N\Nc2ccccn2)c2ccccn2)cc1`, the growth inhibition in experiment [1] is 19.8%; in experiment [2], 3.15%; in experiment [3] it was 4.25%; in experiment [4], -3.7%; in experiment [5], -4.6%; in experiment [6], 18.6%.
For `O=C(O)c1ccc([As](=O)(O)O)cc1`, the growth inhibition in experiment [1] was -16.6%; in experiment [2], 4.3%; in experiment [3], 17.3%; in experiment [4] it was -35.2%; in experiment [5], -18.8%; in experiment [6] it was -4.8%.
Regarding `CC(=O)NN=C(N)N`, the growth inhibition in experiment [1] was 3.15% and -2%; in experiment [2] it was -1.5% and 2.75%; in experiment [3] it was -0.55% and 11.7%; in experiment [4], -29.9% and -24.1%; in experiment [5], -6.75% and -10.2%; in experiment [6] it was 14.1% and 5.9%.
As for `CC12CCC(=O)C=C1CCC1C2CCC2(C)C(OC(=O)C34C=CC(=O)C3C3C=CC4CC3)CCC12` (stereo not given), the growth inhibition in experiment [1] is 31.4%; in experiment [2] it was -1.2%; in experiment [3], 14.3%; in experiment [4], 22.6%; in experiment [5] it was -4.45%; in experiment [6] it was 19.2%.
Regarding `CN1CCN(Cc2ccccc2)CC1CC#N` (stereo not given), the growth inhibition in experiment [1] is -17.3%; in experiment [2] it was -34.8%; in experiment [3], -24.1%; in experiment [4], -0.2%; in experiment [5] it was 2.65%; in experiment [6] it was -30.9%.
In the case of `CC(C)=CC1C(C(=O)OCc2ccc(Cl)c(Cl)c2)C1(C)C` (stereo not given), the growth inhibition in experiment [1] was 4.25%; in experiment [2], -2.5%; in experiment [3] it was 8.9%; in experiment [4], 16.9%; in experiment [5], 8.9%; in experiment [6] it was 5.25%.
On to `COc1cccc(C)c1C1CC2CCCN2O1` (stereo not given), for which the growth inhibition in experiment [1] is 16.6%; in experiment [2], 5.5%; in experiment [3], 5.95%; in experiment [4], 9.4%; in experiment [5], 14.7%; in experiment [6], 5.3%.
Turning to `O=C(OCc1nc2ccccn2c1[N+](=O)[O-])N(CCCl)CCCl`, the growth inhibition in experiment [1] was -42.6%; in experiment [2], -21.5%; in experiment [3], -35.6%; in experiment [4] it was -10.8%; in experiment [5], 16.9%; in experiment [6] it was -46%.
